The supplement of paper PMC8387472

compound: CCc1c2c(nc3ccc(OC(=O)N4CCC(N5CCCCC5)CC4)cc13)-c1cc3c(c(=O)n1C2)COC(=O)[C@]3(O)CC [Irinotecan HCl Trihydrate]; experiment: fraction of 1-bp insertions among edited reads; higher = more 1-bp insertion outcomes; settings: mESC; 2uM; 72 h treatment, harvest day 5

| Target | fraction of 1-bp insertions among edited reads |
| --- | --- |
| 32.0 (DMSO control at this site: 1-bp insertion 0.03, MH deletion 0.85, edited 0.898) AGAAGTCCAGGATCAGGGGGACTGGGGTCGGGAGGGTGGGGCAGGAAGGAAGCCAGAATCA | 0.00964 |
| 26.0 (DMSO control at this site: 1-bp insertion 0.518, MH deletion 0.262, edited 0.026) AGGGCGCGCCCCACGCACTCTGCGGCAAGTCCCTCTGCGGCAAGTCCTCGGCCCGGAAGAC | 0.466 |
| 34.0 (DMSO control at this site: 1-bp insertion 0.184, MH deletion 0.385, edited 0.103) ATTATAGGACCCTGAGGGAGCAGAGATGTGGGAATGGGGGCCGAGCCAATTGTGATGTAAG | 0.184 |
| 18.0 (DMSO control at this site: 1-bp insertion 0.114, MH deletion 0.789, edited 0.094) GCGCAAGTGCATAAGTTTTTCTTAAGGCGTGCCTTTAAGGCGTGCCTTTGTCGGTCCTGGA | 0.109 |
| 41.0 (DMSO control at this site: 1-bp insertion 0.022, MH deletion 0.754, edited 0.115) AAAGAGACAGCAGGTATGAATCCATCTTCCTGACCCTTGGGACCAGCCGGGGCAGTGAAGC | 0.0367 |
| 47.0 (DMSO control at this site: 1-bp insertion 0.095, MH deletion 0.585, edited 0.118) GAGTGGTCCCGAGCCAGGAACTGTGTGTGTTGCAGGGGGGCAGTAACTCCCCAACTCCCTC | 0.118 |
| 35.0 (DMSO control at this site: 1-bp insertion 0.01, MH deletion 0.72, edited 0.098) CCACTTTTAGAGAGGGTGAAAATCATCAGTTATCATCAGGGCAACAAATTGCTTTCTCCTA | 0.0184 |
| 16.0 (DMSO control at this site: 1-bp insertion 0.172, MH deletion 0.29, edited 0.05) CGGACTGCACACATGGGTAGGATCGTGCACGCGAGGTAGGATCGTGCACGCGAAGTTATTC | 0.184 |
| 19.0 (DMSO control at this site: 1-bp insertion 0.121, MH deletion 0.101, edited 0.057) TCTGCAGGGGTCGGAACCCGGGGGCTAGGGCTATCCCGGGGGCTAGGGCTATTAGCGAACC | 0.0969 |
| 22.0 (DMSO control at this site: 1-bp insertion 0.573, MH deletion 0.229, edited 0.045) CTGATGGTTGAAGGATTTAGCCGGGGTCCTAGACGCCGGGGTCCTAGACGAAAGGGCCACG | 0.604 |
| 38.0 (DMSO control at this site: 1-bp insertion 0.063, MH deletion 0.487, edited 0.17) GGGCTGGGTGCTAAAATGAGGAGCTCCAAGAAGACTGAGGTGAACCTGGAGGCCCCTGAGC | 0.0536 |
| 5.0 (DMSO control at this site: 1-bp insertion 0.214, MH deletion 0.567, edited 0.105) CGCTGACCCGAGACCTACGCGAACCGAAATCGGCGACCGGTGCGCAAGCAGGGCTGGCGTC | 0.239 |
| 1.0 (DMSO control at this site: 1-bp insertion 0.521, MH deletion 0.323, edited 0.141) GTGTCACAGTGCACGAGTGACGGGATAATGTGCTGACAGGTAATTGATAGGCTTCCAACTT | 0.586 |
| 0.0 (DMSO control at this site: 1-bp insertion 0.463, MH deletion 0.339, edited 0.14) AGGATTACCGAGACCTACGCGAACCGAAATCGCTGTCCGGTGCGCAAGCAGGGCTGGCGTC | 0.456 |
| 3.0 (DMSO control at this site: 1-bp insertion 0.109, MH deletion 0.149, edited 0.09) TGCTAGCGCCCCCACAAAGCGGACCAGCCAGCACTATAGGGAATAAGGCCAACTTGCACCC | 0.111 |
| 7.0 (DMSO control at this site: 1-bp insertion 0.128, MH deletion 0.374, edited 0.098) TACTCAACCGAGACCTACGCGAACCGAAATCGTATGCCGGTGCGCAAGCAGGGCTGGCGTC | 0.105 |
| 39.0 (DMSO control at this site: 1-bp insertion 0.328, MH deletion 0.371, edited 0.204) CTGCACAGTCACTTAGGATAGGAGAAGATGATGTATAGGGTTTAGTGGGAGATGTTGCAAG | 0.423 |

| Target | fraction of 1-bp insertions among edited reads |
| --- | --- |
| 21.0 CGATTGAGAGTCAAACGGGCCAGAAAACTCCGGGAACGGGCCAGAAAACTCCGGGGCATGG | 0.0253 |
| 25.0 (DMSO control at this site: 1-bp insertion 0.017, MH deletion 0.774, edited 0.143) GGGCCTGAATGGTGTGGACATCTACTCGCTGGTGAGCTGGTGACTGAAAACATTCAGTGGC | 0.0204 |
| 27.0 CCAGAATTAGAACATATCATCTGGACCCTTTTCCATCTGGACCCTTTTCCAGCACACCCTG | 0.178 |
| 40.0 (DMSO control at this site: 1-bp insertion 0.072, MH deletion 0.192, edited 0.189) GCGAATCAACTGTTCAACAACAGCAGCAGCCACCTGGAGGACTACAGTGGCCTGTCCGTGT | 0.0746 |
| 42.0 (DMSO control at this site: 1-bp insertion 0.145, MH deletion 0.655, edited 0.132) GGGCTAAACCTATGAGCACAGTAGAACTAAGGGTGGGTGGTGTAGCTAAAGAACTTGACCA | 0.125 |
| 28.0 (DMSO control at this site: 1-bp insertion 0.035, MH deletion 0.77, edited 0.142) TGGTTCTTCCTTTGTAGAGAGTGTTCATCTGGGAATCTGGGACTTGGATGAGACAATCATT | 0.0322 |
| 2.0 (DMSO control at this site: 1-bp insertion 0.364, MH deletion 0.356, edited 0.125) GGTGCCCCCGAGACCTACGCGAACCGAAATCGATGTCCGGTGCGCAAGCAGGGCTGGCGTC | 0.355 |
| 4.0 (DMSO control at this site: 1-bp insertion 0.146, MH deletion 0.523, edited 0.125) ACGCCTTAGTGCACGAGTGACGGGATAATGTGGTCTCAGGTAATTGATAGGCTTCCAACTT | 0.116 |
| 31.0 (DMSO control at this site: 1-bp insertion 0.315, MH deletion 0.329, edited 0.026) ACCTCCACAGGCTGGGTGGCCCGGAGGCTGGGCGGCCCGGAGGCTGGGCTGGGCGAGTATC | 0.105 |
| 29.0 (DMSO control at this site: 1-bp insertion 0.084, MH deletion 0.745, edited 0.133) TTGATGAACTTCCTCTTCTTCTCATGTCTCCGGTCTCCGGTAGGCCACGTGCATGGCCACT | 0.0846 |
| 17.0 (DMSO control at this site: 1-bp insertion 0.112, MH deletion 0.348, edited 0.058) CCATAGCGCGATAAATATGACGGCTCATCCTGTATGACGGCTCATCCTGTATCAACTGTCC | 0.161 |
| 45.0 (DMSO control at this site: 1-bp insertion 0.017, MH deletion 0.666, edited 0.101) TTACACAGCATGAACTGCTAGGTGATGATGTCAGATTCGGTTTTACTAACTTCTCCAAAAA | 0.0413 |
| 30.0 (DMSO control at this site: 1-bp insertion 0.074, MH deletion 0.67, edited 0.142) GAGCTGGCATGAGTATTTGTGCCACATGGCTCCCACATGGCTCCACATGCAAGTTTGAAAC | 0.0999 |
| 44.0 (DMSO control at this site: 1-bp insertion 0.181, MH deletion 0.512, edited 0.123) ACACATACCTTCTTCGAGGCAGCCAGCATGATGAGACAGGTCTCCCACAAACACATCGTGT | 0.21 |
| 20.0 (DMSO control at this site: 1-bp insertion 0.349, MH deletion 0.138, edited 0.084) TACAGGTGTAGACTGGTTACGTGGCTGCGGAATTGACTGGTTACGTGGCTGCGGAATTTTG | 0.285 |
| 43.0 (DMSO control at this site: 1-bp insertion 0.134, MH deletion 0.714, edited 0.104) AGTTTAACTTACTCCGGCCAAAAAAGAACTGCACCTCTGGAGCGGGTTAGTGGTGGTGGTA | 0.113 |
| 33.0 (DMSO control at this site: 1-bp insertion 0.008, MH deletion 0.771, edited 0.112) CATTAAGAGCAGCTGCCGGCCCCCAAGTGGACAGAGCTGGCCCTGCTGATTCAACAGTGCA | 0.0322 |
